For 13 molecules, growth results are on record in PubChem BioAssay (NCI).

Test systems include RPMI-8226 leukemia; OVCAR-8 ovarian; OVCAR-5 ovarian; OVCAR-4 ovarian; SK-OV-3 ovarian; OVCAR-3 ovarian; HS 578T breast; NCI/ADR-RES ovarian; IGROV1 ovarian.
Holding throughout (assay): NCI-60 one-dose screen, 48 h (100 = growth as untreated, 0 = no growth, -100 = all killed)
What all share (conditions): 10 µM unless noted

Each structure is given as a SMILES string. About 83,000 compounds went through this panel and 20% of them were active in at least one assay; those are over-represented in the sample as a whole.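 Plates (96-well) were seeded with cells, treated with compound at one concentration, and incubated for 48 hours before percent growth was determined.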 Values without a mark were called inactive. Activity calls are given as the source filed them. The calls were made as follows: active = growth percent below 10; inactive = the rest.

On to `Clc1ccc2nc(CI)c(CI)nc2c1`, for which the growth in the experiment on RPMI-8226 leukemia is -36.6% (active); in the experiment with OVCAR-8 ovarian, 93%; in the experiment on OVCAR-5 ovarian it was 91%; with OVCAR-4 ovarian, 100%; in the experiment on SK-OV-3 ovarian, 98.8%; with OVCAR-3 ovarian, 65.4%. The values for the growth in the experiment with HS 578T breast and with NCI/ADR-RES ovarian were 158% and 100%, respectively.
As to `O=C(Nc1ccc(Cl)cc1)Nc1nc2ccc(OC(F)(F)F)cc2o1`, the growth in the experiment on OVCAR-8 ovarian was 85.4%; in the experiment on OVCAR-5 ovarian, 95.9%; with OVCAR-4 ovarian, 83.7%; with SK-OV-3 ovarian it was 103%; in the experiment with IGROV1 ovarian it was 130%; in the experiment with OVCAR-3 ovarian it was 74.3%. Also, the growth with HS 578T breast was 143%; in the experiment on NCI/ADR-RES ovarian, 95%.
Take `COc1ccc2c(=O)c(OC)c(-c3cc(OC)c(OC)c(OC)c3)oc2c1`: the growth is 92.6% with RPMI-8226 leukemia; 101% in the experiment on OVCAR-5 ovarian; 96.6% in the experiment on OVCAR-4 ovarian; 114% in the experiment with SK-OV-3 ovarian; 98.6% with OVCAR-3 ovarian; 91.9% in the experiment on HS 578T breast. For the same molecule, the growth in the experiment with NCI/ADR-RES ovarian is 83.9%.
As for `CC(=O)Nc1c(Cl)cc2c(c1Cl)Cc1ccccc1-2`, the growth in the experiment with OVCAR-8 ovarian was 102%; in the experiment on OVCAR-5 ovarian, 85.4%; in the experiment with OVCAR-4 ovarian, 100%; in the experiment on SK-OV-3 ovarian it was 113%; in the experiment with IGROV1 ovarian, 93%; in the experiment with OVCAR-3 ovarian, 105%. Also, the growth is 114% in the experiment on HS 578T breast and 103% with NCI/ADR-RES ovarian.
For the molecule `Cc1sc2nc3c4ccccc4c(NCCCN(C)C)nn3c(=O)c2c1C`, the growth with RPMI-8226 leukemia was -56.4% (active); in the experiment on OVCAR-5 ovarian, 71%; in the experiment on OVCAR-4 ovarian, 65.8%; in the experiment with SK-OV-3 ovarian, 65.7%; in the experiment on IGROV1 ovarian, 23.4%; in the experiment on OVCAR-3 ovarian it was 59.2%. Also, the growth in the experiment with HS 578T breast is 71.6%; in the experiment with NCI/ADR-RES ovarian it was 66.8%.
For the molecule `COc1ccc(C(=O)/C=C/c2ccc(C)cc2)cc1OC`, the growth with RPMI-8226 leukemia is 18.9%; with OVCAR-5 ovarian, 90.1%; with OVCAR-4 ovarian, 72.6%; in the experiment with SK-OV-3 ovarian, 97.7%; with IGROV1 ovarian, -18.8% (active); with HS 578T breast it was 107%. Further, the growth in the experiment with NCI/ADR-RES ovarian was 71.2%.
On to `Cc1nn(-c2ccccc2)c2nc(N)c(C3=NCCO3)nc12`, for which the growth in the experiment with RPMI-8226 leukemia is 87.2%; in the experiment on OVCAR-8 ovarian, 95.9%; with OVCAR-5 ovarian, 93.3%; in the experiment with SK-OV-3 ovarian, 94.2%; in the experiment on IGROV1 ovarian, 94.4%; in the experiment with OVCAR-3 ovarian, 114%. Further, the growth with HS 578T breast is 82.2%; in the experiment on NCI/ADR-RES ovarian it was 101%.
On to `COc1cccc(N2CCN(CC(=O)N3CCN(c4nnc(-c5ccc(Cl)cc5)c(-c5ccc(Cl)cc5)n4)CC3)CC2)c1`, for which the growth in the experiment with RPMI-8226 leukemia is -37.2% (active); with OVCAR-5 ovarian, 85.9%; in the experiment on OVCAR-4 ovarian, 57.9%; with SK-OV-3 ovarian, 95.6%; in the experiment with OVCAR-3 ovarian, 68.1%; in the experiment with HS 578T breast it was 58.4%. Further, the growth in the experiment on NCI/ADR-RES ovarian was 65.2%.
For the molecule `O=C(CN1CCN(c2ccc(Cl)cc2)CC1)N1CCN(c2nnc(-c3ccc(Cl)cc3)c(-c3ccc(Cl)cc3)n2)CC1`, the growth in the experiment on RPMI-8226 leukemia is 8.48% (active); with OVCAR-5 ovarian, 103%; in the experiment with OVCAR-4 ovarian, 74.2%; in the experiment on SK-OV-3 ovarian, 111%; in the experiment with IGROV1 ovarian it was 37.7%; in the experiment on OVCAR-3 ovarian it was 78.4%. Moreover, the growth with HS 578T breast was 71.7%; in the experiment with NCI/ADR-RES ovarian, 72.9%.
On to `COc1ccc(CC(=O)Nc2nn3c(-c4cc(C(F)(F)F)cc(C(F)(F)F)c4)nnc3s2)cc1`, for which the growth was 39.7% in the experiment with RPMI-8226 leukemia; 65% in the experiment on OVCAR-8 ovarian; 96% in the experiment on OVCAR-5 ovarian; 66.3% with OVCAR-4 ovarian; 59.9% in the experiment on IGROV1 ovarian; 53.5% in the experiment on OVCAR-3 ovarian. The growth was 75.6% in the experiment with HS 578T breast and 69.1% in the experiment on NCI/ADR-RES ovarian.
In the case of `CCOC(CNCc1cc(C)c2[nH]c3ccccc3c2c1C)OCC`, the growth in the experiment on OVCAR-8 ovarian was 89.5%; in the experiment on OVCAR-5 ovarian it was 99.3%; with OVCAR-4 ovarian it was 58.7%; in the experiment on SK-OV-3 ovarian it was 93.1%; with IGROV1 ovarian, 83.9%; in the experiment with OVCAR-3 ovarian, 83.9%. The figures for the growth with HS 578T breast and in the experiment on NCI/ADR-RES ovarian were 84.6% and 77.2%, respectively.
With `COc1ccc(N2CCN(CC(=O)N3CCN(c4nnc(-c5ccccc5)c(-c5ccccc5)n4)CC3)CC2)cc1`, the growth in the experiment with RPMI-8226 leukemia is 1.97% (active); with OVCAR-5 ovarian, 90.3%; with OVCAR-4 ovarian it was 49.8%; with SK-OV-3 ovarian, 80.7%; with OVCAR-3 ovarian it was 49.5%; in the experiment on HS 578T breast, 54.7%. Moreover, the growth in the experiment with NCI/ADR-RES ovarian is 49.9%.
On to `CN(C)c1ncnc2c1ncn2C1CCCCO1` (centres undefined), for which the growth is 107% in the experiment with OVCAR-8 ovarian; 104% with OVCAR-5 ovarian; 104% in the experiment with OVCAR-4 ovarian; 107% in the experiment on SK-OV-3 ovarian; 112% with IGROV1 ovarian; 113% in the experiment on OVCAR-3 ovarian. In addition, in the experiment on NCI/ADR-RES ovarian, the growth is 108%.
